Measured values reported in PubChem BioAssay.
Activity calls are given as the source filed them.

Tests used:
[1] = binders of probe aFSTL3 on microarray, primary screen, stem cell growth factor project, biochemical, small-molecule microarray, fluorescence 635/667 (AID 1064); details: higher = more signal;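 further: measures binding of the biotinylated anti-FSTL3 antibody to printed compounds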
[2] = binders from COS7 lysate, DM2A8 probe, primary screen, torsin A project, cell lysate, small-molecule microarray, fluorescence 635/667 (AID 1065); details: higher = more signal, COS7 lysate expressing mutant human TOR1A
[3] = binders of probe aFGF2 on microarray, primary screen, stem cell growth factor project, biochemical, small-molecule microarray, fluorescence 635/667 (AID 1067); details: higher = more signal;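 further: measures binding of biotinylated aFGF2 protein to printed compounds on slides; z-score merges feature fluorescence and signal-to-noise across triplicate slides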
[4] = binders of probe aFGF10 on microarray, primary screen, stem cell growth factor project, biochemical, small-molecule microarray, fluorescence 635/667 (AID 1071); details: higher = more signal;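 further: score merges 667 nm spot intensity and signal to noise from triplicate slides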
[5] = biological target: Neurogenic locus notch homolog protein 2 (Homo sapiens) (UniProt Q04721); test: Notch2 binders on small-molecule microarrays, primary screen, biochemical, small-molecule microarray, 635 nm fluorescence, stem cell growth factors (AID 1073); details: Notch2 binding, higher = more signal
[6] = biological target: Pro-neuregulin-1, membrane-bound isoform (Homo sapiens) (UniProt Q02297); test: NRG1 binders on small-molecule microarrays, primary screen, psychiatric disease protein project, biochemical, small-molecule microarray, fluorescence 635/667 (AID 1075); details: NRG1 binding, 635 nm fluorescence, higher = more signal;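 further: score combines 667 nm spot fluorescence with signal to noise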
[7] = tested on: Neuregulin-1 EGF-like domain; test: binders of neuregulin-1 EGF-like domain, primary screen, biochemical, small-molecule microarray, 635 nm fluorescence (AID 1081); details: small-molecule microarray binding, higher = more signal;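 further: binding of the protein to compounds printed on small-molecule microarray slides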
[8] = FRG1 promoter luciferase signal modulators, primary screen, FRG1 inhibition for FSHD, cell-based, C2C12 myotubes, firefly/Renilla luciferase, luminescence (AID 1084); details: higher = more signal, called active from +8 up or from −8 down
[9] = binders of probe aFST on microarray, primary screen, stem cell growth factor project, biochemical, small-molecule microarray, fluorescence 635/667 (AID 1086); details: higher = more signal;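 further: score merges 667 nm fluorescence with signal-to-noise of each printed compound spot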
[10] = binders of probe aHhip on microarray, primary screen, stem cell growth factor project, biochemical, small-molecule microarray, fluorescence 635/667 (AID 1087); details: higher = more signal;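 further: score merges spot fluorescence at 667nm with spot signal to noise ratio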
[11] = tested on: PRMT1 (protein arginine N-methyltransferase 1); test: PRMT1 binders on small-molecule microarrays, primary screen, biochemical, small-molecule microarray, 635 nm fluorescence (AID 1088); details: small-molecule microarray binding, higher = more signal;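 further: binding of Prmt1 protein to compounds spotted on small-molecule microarray slides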
[12] = yeast growth modulation, basal conditions, primary screen, YJM789 clinical isolate, OD600, 24 h (AID 1089);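 further: growth of clinical yeast isolate S. cerevisiae YJM 789 seeded 1000 cells per well; test concentration not given here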; details: S. cerevisiae YJM789 growth, higher = more signal, called active from +8 up or from −8 down
[13] = fission yeast growth modulation, primary screen, strain 972, OD600, 24 h, no modulator (AID 1090);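 further: basal condition with compound alone and no growth modifier present; test concentration not given here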; details: S. pombe 972 growth, higher = more signal, called active from +8 up or from −8 down
[14] = S. cerevisiae growth modulation with rapamycin, primary screen, strain BY4716, OD600, 96 h (AID 1091); details: higher = more signal, called active from +8 up or from −8 down; further: test concentration not given here
[15] = biological target: Torsin-1A-interacting protein 2 (Homo sapiens) (UniProt Q8NFQ8); test: LULL1 binders on small-molecule microarray, primary screen, cell lysate, human LULL1 lysate, 635/667 nm fluorescence (AID 1092); details: hLULL1 lysate binding, 635 nm fluorescence, higher = more signal;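 further: probe is lysate of COS7 cells overexpressing human LULL1; score merges per-feature 667 nm fluorescence with signal-to-noise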
[16] = E. coli growth modulation, two-sided OD650, primary screen, E. coli filamentation project, strain DRC41, 24 h (AID 1093); details: OD650, 24 h, higher = more signal, called active from +8 up or from −8 down;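 further: MC1000 strain lacking acrAB efflux and sulA so SOS filamentation is blocked; test concentration not given here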
[17] = small-molecule microarray binders of probe aLefty2, primary screen, biochemical, biotinylated probe, 635/667 nm fluorescence (AID 1094); details: higher = more signal;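 further: score merges spot fluorescence near 667 nm with spot signal-to-noise ratio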
[18] = tested on: Noggin (protein binding on small-molecule microarray); test: Noggin binders on small-molecule microarray, primary screen, biochemical, 635/667 nm fluorescence (AID 1095); details: 635 nm fluorescence, higher = more signal;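 further: score merges 667 nm feature fluorescence with signal to noise over triplicate slides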
[19] = biological target: Neurogenic locus notch homolog protein 3 (Homo sapiens) (UniProt Q9UM47); test: NOTCH3 binders on small-molecule microarray, primary screen, biochemical, 635/667 nm fluorescence (AID 1096); details: NOTCH3 binding, 635 nm fluorescence, higher = more signal
[20] = small-molecule microarray binders of probe aEGFR, primary screen, biochemical, biotinylated probe, 635/667 nm fluorescence (AID 1097); details: higher = more signal;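 further: probe is a biotinylated anti-EGFR antibody binding compounds printed on slides; score combines fluorescence near 667 nm and signal to noise of each spot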

Sequence of Torsin-1A-interacting protein 2 (Homo sapiens) (Q8NFQ8 whole entry, looked up): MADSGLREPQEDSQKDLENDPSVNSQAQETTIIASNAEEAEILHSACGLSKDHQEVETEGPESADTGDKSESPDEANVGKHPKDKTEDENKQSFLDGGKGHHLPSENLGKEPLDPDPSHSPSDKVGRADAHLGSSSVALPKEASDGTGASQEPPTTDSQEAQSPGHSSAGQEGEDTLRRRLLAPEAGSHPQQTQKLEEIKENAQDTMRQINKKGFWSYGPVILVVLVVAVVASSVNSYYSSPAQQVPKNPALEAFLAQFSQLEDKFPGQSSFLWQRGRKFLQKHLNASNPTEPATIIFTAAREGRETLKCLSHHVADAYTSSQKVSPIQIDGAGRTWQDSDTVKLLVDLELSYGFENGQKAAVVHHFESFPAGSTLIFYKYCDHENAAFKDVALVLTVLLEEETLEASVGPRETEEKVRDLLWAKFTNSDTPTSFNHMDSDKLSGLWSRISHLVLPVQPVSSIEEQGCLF
Sequence of Neurogenic locus notch homolog protein 2 (Homo sapiens) (Q04721 whole entry, looked up, canonical isoform): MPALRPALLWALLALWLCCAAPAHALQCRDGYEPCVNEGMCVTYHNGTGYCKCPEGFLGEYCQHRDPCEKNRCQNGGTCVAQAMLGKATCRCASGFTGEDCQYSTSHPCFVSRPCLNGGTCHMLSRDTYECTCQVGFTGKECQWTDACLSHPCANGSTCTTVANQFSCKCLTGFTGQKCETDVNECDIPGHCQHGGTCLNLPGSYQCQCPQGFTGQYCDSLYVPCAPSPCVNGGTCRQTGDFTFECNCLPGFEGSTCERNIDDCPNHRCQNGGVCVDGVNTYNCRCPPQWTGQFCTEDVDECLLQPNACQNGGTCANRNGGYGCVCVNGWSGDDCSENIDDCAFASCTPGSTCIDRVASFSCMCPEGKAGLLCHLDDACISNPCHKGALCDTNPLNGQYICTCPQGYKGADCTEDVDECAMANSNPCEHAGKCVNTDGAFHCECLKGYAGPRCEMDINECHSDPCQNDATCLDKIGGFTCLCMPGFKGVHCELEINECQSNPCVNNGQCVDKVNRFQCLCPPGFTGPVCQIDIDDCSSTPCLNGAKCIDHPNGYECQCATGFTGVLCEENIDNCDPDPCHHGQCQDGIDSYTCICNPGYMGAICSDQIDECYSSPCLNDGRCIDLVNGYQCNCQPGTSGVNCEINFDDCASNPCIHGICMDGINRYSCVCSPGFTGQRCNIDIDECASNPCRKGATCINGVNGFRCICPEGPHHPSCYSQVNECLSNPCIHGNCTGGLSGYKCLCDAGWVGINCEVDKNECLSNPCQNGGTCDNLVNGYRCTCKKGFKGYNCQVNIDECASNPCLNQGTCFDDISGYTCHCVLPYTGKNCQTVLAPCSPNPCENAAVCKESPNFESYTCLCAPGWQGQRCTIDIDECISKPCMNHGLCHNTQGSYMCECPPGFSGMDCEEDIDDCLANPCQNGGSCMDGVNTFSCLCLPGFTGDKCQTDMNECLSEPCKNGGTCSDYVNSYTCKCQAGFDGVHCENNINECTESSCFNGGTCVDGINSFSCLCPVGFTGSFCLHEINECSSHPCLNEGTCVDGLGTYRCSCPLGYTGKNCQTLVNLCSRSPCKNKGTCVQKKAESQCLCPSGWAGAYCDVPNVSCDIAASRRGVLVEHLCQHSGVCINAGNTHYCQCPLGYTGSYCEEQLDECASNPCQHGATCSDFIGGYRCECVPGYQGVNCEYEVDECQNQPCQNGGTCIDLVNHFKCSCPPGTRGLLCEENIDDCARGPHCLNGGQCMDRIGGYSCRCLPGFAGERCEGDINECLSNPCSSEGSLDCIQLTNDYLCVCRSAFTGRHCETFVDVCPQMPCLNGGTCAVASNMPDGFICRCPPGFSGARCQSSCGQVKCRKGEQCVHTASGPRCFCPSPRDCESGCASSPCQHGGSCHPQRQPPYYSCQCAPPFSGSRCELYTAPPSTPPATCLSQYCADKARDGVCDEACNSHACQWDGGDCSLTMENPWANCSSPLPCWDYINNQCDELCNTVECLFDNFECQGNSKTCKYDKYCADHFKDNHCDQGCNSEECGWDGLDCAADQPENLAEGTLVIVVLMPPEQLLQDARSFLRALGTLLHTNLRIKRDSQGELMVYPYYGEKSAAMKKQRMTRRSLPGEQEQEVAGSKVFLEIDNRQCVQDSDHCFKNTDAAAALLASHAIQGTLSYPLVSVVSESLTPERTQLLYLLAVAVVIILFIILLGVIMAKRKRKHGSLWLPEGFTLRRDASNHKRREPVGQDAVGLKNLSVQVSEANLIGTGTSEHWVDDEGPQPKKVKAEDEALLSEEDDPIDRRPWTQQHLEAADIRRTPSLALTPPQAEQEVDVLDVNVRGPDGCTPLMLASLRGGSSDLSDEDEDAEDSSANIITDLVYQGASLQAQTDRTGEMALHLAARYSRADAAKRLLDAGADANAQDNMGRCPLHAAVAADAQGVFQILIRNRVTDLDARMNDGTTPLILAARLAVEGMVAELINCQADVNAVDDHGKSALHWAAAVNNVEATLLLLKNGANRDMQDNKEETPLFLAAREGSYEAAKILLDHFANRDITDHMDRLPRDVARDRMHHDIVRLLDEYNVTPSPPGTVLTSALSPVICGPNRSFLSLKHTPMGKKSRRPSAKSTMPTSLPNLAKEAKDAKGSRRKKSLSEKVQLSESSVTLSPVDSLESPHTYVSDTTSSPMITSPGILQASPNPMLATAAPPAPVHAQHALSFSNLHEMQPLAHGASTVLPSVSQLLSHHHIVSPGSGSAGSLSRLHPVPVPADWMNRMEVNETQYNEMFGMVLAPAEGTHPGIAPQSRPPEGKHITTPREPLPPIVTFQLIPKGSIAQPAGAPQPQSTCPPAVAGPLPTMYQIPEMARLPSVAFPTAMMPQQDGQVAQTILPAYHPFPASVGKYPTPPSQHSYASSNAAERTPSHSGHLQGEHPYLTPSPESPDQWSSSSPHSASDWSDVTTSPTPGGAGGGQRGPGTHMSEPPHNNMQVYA
Sequence of Pro-neuregulin-1, membrane-bound isoform (Homo sapiens) (Q02297 whole entry, looked up, the tested form may be a part, canonical isoform): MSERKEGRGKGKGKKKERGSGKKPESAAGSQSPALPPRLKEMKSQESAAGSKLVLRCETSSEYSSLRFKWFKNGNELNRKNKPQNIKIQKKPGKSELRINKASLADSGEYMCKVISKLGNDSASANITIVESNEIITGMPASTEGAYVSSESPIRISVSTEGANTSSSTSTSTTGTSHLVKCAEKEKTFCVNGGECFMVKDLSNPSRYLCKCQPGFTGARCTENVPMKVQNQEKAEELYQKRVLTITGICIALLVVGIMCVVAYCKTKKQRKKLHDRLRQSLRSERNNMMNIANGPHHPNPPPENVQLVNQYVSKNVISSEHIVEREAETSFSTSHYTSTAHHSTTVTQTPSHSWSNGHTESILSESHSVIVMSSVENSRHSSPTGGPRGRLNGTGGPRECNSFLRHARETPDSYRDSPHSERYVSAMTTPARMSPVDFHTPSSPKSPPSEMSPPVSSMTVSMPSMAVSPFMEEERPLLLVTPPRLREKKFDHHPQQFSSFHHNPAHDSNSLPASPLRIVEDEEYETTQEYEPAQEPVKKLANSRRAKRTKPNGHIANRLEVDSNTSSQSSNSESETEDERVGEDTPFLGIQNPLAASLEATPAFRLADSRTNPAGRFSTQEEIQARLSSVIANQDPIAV

Structure (SMILES) | composite z-score [1] | composite z-score [2] | composite z-score [3] | composite z-score [4] | composite z-score [5] | composite z-score [6] | composite z-score [7] | z-score [8] | composite z-score [9] | composite z-score [10] | composite z-score [11] | z-score [12] | z-score [13] | z-score [14] | composite z-score [15] | z-score [16] | composite z-score [17] | composite z-score [18] | composite z-score [19] | composite z-score [20]
C=CCN1C(=O)[C@@]2(Cc3ccccc3)N=C(c3ccc(OCCCO)cc3)O[C@H]2c2ccccc21 | 1.02 | 0.22 | 0.0714 | 0.0096 | 0.895 | 0.14 | 1.14 | -2.86 (inactive) | 0.691 | -0.132 | 1.36 | -0.772 (inactive) | -5.06 (inactive) | 1.63 (inactive) | 2.77 | 0.612 (inactive) | 0.44 | 0.293 | 1.08 | 0.031
COCCOC(=O)N1C(=O)[C@@]2(c3cc(C#CCNC(N)=O)ccc31)[C@H](c1ccccc1OCCO)N1[C@H](c3ccccc3)[C@H](c3ccccc3)OC(=O)[C@H]1[C@@H]2C(=O)NC[C@H](O)c1ccccc1 | -0.342 | 1.27 | -0.0083 | 0.658 | 0.472 | 1.54 | 1.21 | -0.163 (inactive) | 0.512 | -0.0672 | 1.53 | 2.75 (inactive) | 2.09 (inactive) | 6.12 (inactive) | 3.01 | 0.589 (inactive) | -0.0977 | 1.12 | 1.1 | -0.065
COCC(=C=CC[C@H](O)c1ccc(OCCO)cc1)C[C@H](O)c1ccccn1 | -0.103 | 0.628 | -0.156 | -0.106 | -0.499 | 0.508 | 1.27 | 1.61 (inactive) | -0.192 | -0.134 | 0.546 | 0.725 (inactive) | -1.05 (inactive) | -0.352 (inactive) | 1.38 | 1.06 (inactive) | -0.0216 | 0.0559 | -0.457 | -0.235
CO[C@@H]1COC(=O)[C@H](COCc2ccccc2)NC(=O)CC=C[C@@H](C)[C@H](OC)COC(=O)[C@H](COCc2ccccc2)NC(=O)CC=C[C@H]1C | -0.594 | 0.334 | -0.138 | -0.0596 | 0.0136 | 0.567 | -0.618 | -0.496 (inactive) | -0.0224 | -0.0994 | 0.0472 | 0.982 (inactive) | -0.371 (inactive) | 0.921 (inactive) | -0.0267 | -0.405 (inactive) | -0.226 | 0.63 | -0.511 | -0.0605
N#Cc1ccc(NN2C(C(O)CCc3ccccc3)C=CC3C(=O)N(c4ccccc4)C(=O)C32)cc1 (stereo not given) | 0.681 | 0.936 | 0.078 | -0.0011 | 1.62 | 1.17 | 1 | -1.22 (inactive) | 1.02 | -0.177 | 0.212 | -1.53 (inactive) | 0.222 (inactive) | 1.13 (inactive) | 3.01 | -1.11 (inactive) | 0.25 | -0.172 | 1.13 | 0.35
C=CC[C@@]1(C(=O)NCC(O)CO)N=C(c2ccc(OCCCO)cc2)O[C@@H]1c1ccccc1CN=[N+]=[N-] (stereo not given in full) | 0.325 | 0.674 | -0.11 | -0.355 | 0.13 | 1.79 | 1.23 | -2.68 (inactive) | 0.966 | -0.236 | 1.18 | -0.785 (inactive) | -1.42 (inactive) | -1.04 (inactive) | 3.84 | 1.52 (inactive) | -0.147 | -0.265 | -0.216 | -0.152
C=C(COC)/C(=C/C[C@@H](OC(C)=O)c1cccc(OCCO)c1)c1cc(C(=O)OC)ccc1OC | 0.0462 | 0.361 | -0.103 | 0.396 | -0.0821 | -0.582 | 0.597 | -0.637 (inactive) | 0.105 | 0.0274 | 0.602 | 0.036 (inactive) | -1.11 (inactive) | -1.03 (inactive) | 0.228 | 1.09 (inactive) | 0.0116 | 1.56 | 0.493 | -0.15
C=C(CCCC)C(=O)CC[C@@H](OC(=O)c1cccnc1)c1cccc(OCCO)c1 | 0.116 | 0.908 | 0.0766 | 1.07 | -0.552 | 0.544 | 0.586 | 0.197 (inactive) | 0.344 | -0.0645 | 1.12 | -0.323 (inactive) | -2.6 (inactive) | -0.2 (inactive) | 0.136 | 0.493 (inactive) | -0.186 | 0.491 | 0.145 | -0.145
CC(C)NC(=O)[C@@]1(Cc2ccccc2I)c2ccccc2C(=O)N(C2CCCCC2)[C@H]1c1ccc(CO)cc1 | -0.107 | 0.072 | 0.0402 | 0.87 | 1.18 | 1.86 | 1.38 | -2.62 (inactive) | 1.38 | 0.0505 | 1.53 | 0.401 (inactive) | -2.09 (inactive) | -1.03 (inactive) | 3.4 | -0.432 (inactive) | 0.261 | 0.128 | 1.14 | 0.0861
CC/C=C/C(=O)N(C[C@@H]1CCCO1)[C@@H]1CC(C(=O)NCCO)=C[C@H](Oc2c(I)cc(CO)cc2OC)[C@H]1O | -0.329 | 0.51 | -0.22 | 0.629 | 0.347 | 0.06 | 0.366 | -1.24 (inactive) | -0.176 | -0.0994 | 0.505 | -0.811 (inactive) | -1.79 (inactive) | -1.91 (inactive) | 1.69 | -0.159 (inactive) | 0.0612 | -0.294 | -0.155 | -0.191
